Hits are enriched below; roughly 3.6% of the tested compounds scored in any of these assays.
GCN5L2 inh-1: inhibitors of human GCN5L2 histone acetyltransferase; AID 504327; Potency, µM (top dose mostly 58.9 µM), for inactives: at the top dose activity change, negative = inhibition, actives largely listed as inhibitors; 390,000 compounds, 0.21% hits; Q92830; GCN5L2 HAT assay, ThioGlo1 CoA-SH fluorescence; further: potency means the concentration at half of the fitted maximal effect; on the % scale 0 is the no-effect control and ±100 the full control effect
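GCN5L2 (20nM final) in 50mM HEPES, 0.1mM EDTA pH 7.5, 0.01% Tween-20 was preincubated 15 min at room temperature with compound, then given ThioGlo1 (50uM), H3(1-25) peptide (75uM) and acetyl-CoA (70uM); CoA-thiol fluorescence (Ex340/Em540) was read at 0 and 20 min.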
PI5P4K alpha inh: PI5P4K alpha (human) kinase inhibition; 330,000 compounds, 1.2% hits; PI5P4Kalpha enzyme, ADP-Glo luminescence, 60 min; hits give low values; AID 652105; max response, %; P48426; active means max response of -50% or lower; inconclusive means between -30% and -50%; inactive means -30% or higher; further: value at the top dose of about 77 µM; on the % scale 0 is the no-effect control and ±100 the full control effect
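Compounds were pin-transferred onto PI5P4Kalpha and substrate in HEPES pH 7.4 buffer with EGTA, CHAPS and 5% DMSO. ATP (5 microM final) started the reaction, which ran 60 minutes at room temperature before ADP-Glo detection.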
VDR inh: vitamin D3 receptor (human) inhibition | AID 504847 | VDR-SRC2-3 peptide fluorescence polarization, 2 h | 400,000 compounds, 0.93% hits | P11473 | Potency, µM, for inactives: max response, negative = inhibition, hits mostly inhibitors; further: potency means the concentration at half of the fitted maximal effect; on the % scale 0 is the no-effect control and ±100 the full control effect
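Measured by FP: displacement of SRC2-3 coactivator peptide from VDR by library compounds, following a two-hour ambient incubation.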
PLK1 PBD block: blocks phosphopeptide binding to human PLK1 polo-box domain. P53350. Plk1 PBD binding of FITC phosphopeptide, fluorescence polarization. Potency, µM, for inactives: max response, negative = inhibition, usual class: inhibitors. 360,000 compounds, 2.8% hits. AID 720504; further: potency means the concentration at half of the fitted maximal effect; series mostly up to about 57 µM; on the % scale 0 is the no-effect control and ±100 the full control effect; nearly all actives have a fitted effect of over 65% in size
Rango-impB inh: inhibitors of Rango-importin beta complex formation. Q14974. Rango CFP/YFP FRET sensor + importin beta, 45 min. Potency, µM (series often up to 92.2 µM), for the others: top-dose inhibition of complex formation. 340,000 compounds, 0.031% hits. AID 540263; calls by dose curve;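 further: potency means the concentration at half of the fitted maximal effect; 0% = DMSO wells and 100% = buffer wells lacking importin beta; nearly all actives have a fitted effect of over 15% in size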
Target sequence (Q14974 whole entry, looked up): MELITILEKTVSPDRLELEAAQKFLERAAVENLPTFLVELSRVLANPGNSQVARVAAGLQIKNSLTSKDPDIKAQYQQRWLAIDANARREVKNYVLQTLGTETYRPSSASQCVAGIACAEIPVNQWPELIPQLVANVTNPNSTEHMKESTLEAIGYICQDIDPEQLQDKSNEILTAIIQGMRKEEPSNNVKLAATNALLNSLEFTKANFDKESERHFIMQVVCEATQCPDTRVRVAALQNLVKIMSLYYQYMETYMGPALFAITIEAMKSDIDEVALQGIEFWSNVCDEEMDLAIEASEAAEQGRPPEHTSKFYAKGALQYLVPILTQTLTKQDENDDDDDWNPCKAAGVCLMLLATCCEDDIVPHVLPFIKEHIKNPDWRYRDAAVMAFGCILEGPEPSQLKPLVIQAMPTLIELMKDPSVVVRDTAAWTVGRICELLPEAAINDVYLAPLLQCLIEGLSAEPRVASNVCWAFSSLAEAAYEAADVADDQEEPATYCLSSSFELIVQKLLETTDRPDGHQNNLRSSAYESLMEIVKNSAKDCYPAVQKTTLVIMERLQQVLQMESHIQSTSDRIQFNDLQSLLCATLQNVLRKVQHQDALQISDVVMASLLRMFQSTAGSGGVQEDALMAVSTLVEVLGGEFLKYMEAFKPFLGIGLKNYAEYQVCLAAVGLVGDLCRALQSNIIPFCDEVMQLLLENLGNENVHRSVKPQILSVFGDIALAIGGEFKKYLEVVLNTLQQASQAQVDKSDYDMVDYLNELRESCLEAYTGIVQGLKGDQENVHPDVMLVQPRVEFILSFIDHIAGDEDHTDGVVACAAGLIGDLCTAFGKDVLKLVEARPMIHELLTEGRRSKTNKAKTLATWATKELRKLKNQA
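Inhibition scored from the CFP 486 nm/YFP 530 nm FRET ratio 45 min after adding 0.125 microM importin beta to 50 nM Rango biosensor preincubated 5 min with compound (room temperature, PBS with DTT, Tween-20, BSA). No-importin wells as positive control.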
Rango dissoc inh: prevents RanGTP from dissociating the Rango-importin beta complex; O95149+P62826; Biochemical FRET Rango-importin beta, RanGTP-induced dissociation; Potency, µM (series often up to 46.1 µM), for the others: at the top dose activity change, negative = inhibition; 340,000 compounds, 0.071% hits; AID 540253; calls by dose curve; further: potency means the concentration at half of the fitted maximal effect; % of control where 0% means no effect; nearly all actives have a fitted effect of over 45% in size
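Compounds sat 5 min at room temperature with 0.1 uM Rango biosensor plus 0.25 uM importin beta, then FRET pre-read. RanGTP-RCC1 (0.6 uM Ran, 2mM GTP, 0.2 uM RCC1) added for 45 min, and the CFP/YFP post-read measured blocked complex dissociation.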
GCN5L2 inh-2: confirmation of human GCN5L2 histone acetyltransferase inhibitors; 140 compounds, 70% hits; shares compounds with GCN5L2 inh-1; GCN5L2 HAT, ThioGlo1 CoA fluorescence, 20 min; Potency, µM, most hits filed as inhibitors
USP1-UAF1 confirm: blocks human USP1/UAF1 cleavage of Ub-Rhodamine; shares compounds with VDR inh; Potency, µM (titrated, usually from 114 µM), inactives show at the highest dose activity change, negative = inhibition, hits mostly inhibitors; 50 compounds, 50% hits; Ub-Rhodamine cleavage, fluorescence kinetic read
VDR inh confirm: inhibits human vitamin D receptor, primary hit validation; shares compounds with VDR inh; AID 602199; 840 compounds, 89% hits; VDR-coactivator inhibition assay, qHTS confirmation; Potency, µM, hits mostly inhibitors; further: potency means the concentration at half of the fitted maximal effect
VDR FP fluor: VDR (human) coactivator binding inhibition, fluorescein polarization | shares compounds with VDR inh | VDR-coactivator binding, fluorescein fluorescence polarization | Potency, µM (top dose mostly 57.1 µM), for inactives: at the highest dose activity change, negative = inhibition, usual class: inhibitors | 840 compounds, 48% hits | AID 602200; further: potency means the concentration at half of the fitted maximal effect
VDR bla reporter: VDR (human) inhibition, cell-based beta-lactamase validation; shares compounds with VDR inh; VDR beta-lactamase reporter cells, FRET ratio; cells co-treated with VDR agonist LG190178; Potency, µM (top dose mostly 46.1 µM), without a hit: at the highest dose activity change, negative = inhibition, actives largely listed as inhibitors; 840 compounds, 23% hits; AID 602202; further: potency means the concentration at half of the fitted maximal effect; on the % scale 0 is the no-effect control and ±100 the full control effect
VDR cytotox: counter-screen for vitamin D receptor inhibitors: cytotoxicity; shares compounds with VDR inh; cytotoxicity counter-screen, cell viability, qHTS; Potency, µM (series often up to 48.3 µM), for the others: at the top dose activity change, negative = cytotoxicity, hits mostly cytotoxic; 840 compounds, 18% hits; AID 602204;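 further: potency means the concentration at half of the fitted maximal effect; plate controls were DMSO for no effect and high-concentration cycloheximide for full effect; nearly all actives have a fitted effect of over 75% in size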
Active calls of the source: *; ? = inconclusive; · = not tested or not shown. Unless noted, the call rests on the fitted dose curve; in most records, active means well fitted curve in the direction sought with a large enough effect; inconclusive means small, poorly fitted or top-dose-only effect, or another doubt; inactive means no such curve, though single readings can be large; an effect the other way counts as inactive or inconclusive.

SMILES	GCN5L2 inh-1	PI5P4K alpha inh	VDR inh	PLK1 PBD block	Rango-impB inh	Rango dissoc inh	VDR inh confirm	VDR FP fluor	VDR bla reporter	VDR cytotox	others
O=c1[nH]c(=S)n(CCC2=CCCCC2)c(O)c1/C=N/Nc1ccccc1	-17.4%	-29.4	?	-19.9%	?	-9.2%	·	·	·	·
O=C1NC(=O)N(CCc2ccc(F)cc2)C(=O)/C1=C/c1cccs1	-20.7%	-73.6*	17.8µM*	1.06µM*	-5.0%	0.8%	9.47*	?	18.9%	6.8%
CCOc1ccc(N2C(=O)NC(=O)/C(=C\c3cc(OC)c(OC)cc3[N+](=O)[O-])C2=O)cc1	0.9%	-23.3	31.6µM*	31.8%	-2.4%	-9.7%	16.8*	12.6µM*	25.8%	5.5%
COc1ccc2[nH]cc(CCN=C(N)N)c2c1	-5.2%	4.0	1.8%	-6.0%	-0.2%	0.4%	·	·	·	·
C/C1=C\[C@@H](C)C/C=C/[C@H]2[C@@H]3O[C@]3(C)[C@@H](C)[C@H]3[C@H](Cc4c[nH]c5ccccc45)NC(=O)[C@]32C(=O)/C=C/C(=O)[C@@H]1O	-1.4%	?	?	?	?	-14.7%	·	·	·	·
COc1cc(/C=C/[N+](=O)[O-])ccc1O	-10.2%	-19.6	28.2µM*	18.9µM*	-0.4%	0.2%	29.9*	?	?	?
COc1ccc2[nH]cc(C3=CCNCC3)c2c1	-26.9%	·	-1.1%	·	·	·	·	·	·	·	USP1-UAF1 confirm=52.7µM*
CSCC[C@@H]1NC(=O)[C@@H](NC(=O)[C@H](CCCNC(=N)N)NC(=O)[C@H](CC(C)C)NC(=O)[C@H](CCSC)NC(=O)[C@H](CC(=O)O)NC(=O)[C@H](Cc2ccccc2)NC(=O)[C@@H](N)CC(=O)O)CSSC[C@@H](C(=O)N[C@@H](Cc2c[nH]c3ccccc23)C(=O)N[C@@H](CCC(N)=O)C(=O)N[C@H](C(=O)O)C(C)C)NC(=O)[C@@H]2CCCN2C(=O)[C@H](CCCNC(=N)N)NC(=O)[C@H](Cc2ccc(O)cc2)NC(=O)[C@H](C(C)C)NC(=O)[C@H](CCCNC(=N)N)NC(=O)CNC(=O)[C@H](CC(C)C)NC1=O	6.2%	·	?	·	·	·	·	·	·	·
C[C@]12CCC3C(CC[C@H]4C[C@@H](O)CC[C@]34C)[C@@H]1CCC2=O (stereo not given in full)	-4.7%	·	-14.8%	·	·	·	·	·	·	·
O=S(=O)(/C(=C/c1ccc(C(F)(F)F)cc1)c1nc2ccccc2[nH]1)c1ccccc1	-0.9%	-6.1	15.8µM*	0.0%	0.1%	1.2%	3.77*	?	2.31µM*	8.2µM*
Cc1cc(C(C#N)c2ccc(Cl)cc2)c(Cl)cc1NC(=O)c1cc(I)cc(I)c1O (stereo not given)	10µM*	-54.9*	?	?	6.6%	-8.8%	·	·	·	·	GCN5L2 inh-2=?
C(=C/c1ccccc1)/CN1CCN(CCOC(c2ccccc2)c2ccccc2)CC1	-27.6%	·	-7.0%	·	·	·	·	·	·	·
COC(=O)C1=Nc2ccccc2/C1=C\c1c(O)n(-c2ccc(Br)cc2)c(=O)[nH]c1=O	-22.8%	-101.6*	79.4µM*	1.68µM*	-0.1%	14.1%	21.2*	?	29.6%	-8.9%
O=c1nc(/C=C/c2ccc(Cl)cc2Cl)cc(C(F)(F)F)[nH]1	-23.2%	-8.5	10µM*	26.7µM*	-4.0%	?	7.52*	3.16µM*	?	37.0%
Cc1ccccc1N1C(=O)NC(=O)/C(=C\c2ccc3c(c2)CCCN3Cc2ccccc2)C1=O	?	-64.6*	39.8µM*	?	?	?	11.9*	200.3%	37.9%	12.1%
C[N+](C)(C)CCCCCCCCCC[N+](C)(C)C	-3.5%	1.6	-0.2%	1.1%	-1.2%	?	·	·	·	·
COC(=O)CCC(=O)Nc1sc(Cc2ccccc2)c(C)c1C(N)=O	?	?	20µM*	2.38µM*	0.4%	0.0%	?	?	-1.6%	18.9%
O=C1NC(=O)N(c2ccccc2)C(=O)/C1=C\c1ccccc1[N+](=O)[O-]	-3.2%	?	44.7µM*	?	-1.2%	-14.7%	21.2*	28.2µM*	23.9%	6.0%
O=C1NC(=O)N(CCC2=CCCCC2)C(=O)/C1=C\c1cccs1	-25.6%	?	44.7µM*	1.06µM*	2.3%	6.5%	8.44*	?	4.4%	-27.6%
CC/C=C\C/C=C\C/C=C\C/C=C\C/C=C\CCCC(=O)NCCc1ccc(O)c(O)c1	·	·	-15.0%	·	·	·	·	·	·	·
COc1ccc(-n2c(/C=C/c3ccc(O)c(OC)c3)nc3ccccc3c2=O)cc1	-13.6%	-1.9	-15.6%	46.7%	?	?	·	·	·	·
CC(C)C[C@H]1C(=O)N2CCC[C@H]2[C@]2(O)O[C@](NC(=O)[C@@H]3C=C4c5cccc6[nH]c(Br)c(c56)CC4N(C)C3)(C(C)C)C(=O)N12 (stereo not given in full)	-6.8%	-9.0	-13.6%	-6.7%	7.6%	-8.9%	·	·	·	·
CC1=CC2/C=C(\C)CCC(O)C(O)/C=C/C(=O)C23C(=O)NC(CC(C)C)C3C1C (stereo not given)	-2.3%	-26.0	22.4µM*	?	-2.2%	-9.7%	16.8*	?	7.31µM*	14.6µM*
COC(=O)Cn1cc(/C=C2\C(=O)NC(=O)N(c3ccc(OC)cc3)C2=O)c2ccccc21	-2.7%	-3.1	-8.7%	?	-0.2%	-3.0%	·	·	·	·
